From PubChem BioAssay (NCI)
About 83,000 compounds went through this panel and 20% of them were active in at least one assay; those are over-represented in the sample as a whole.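 96-well plates, one dose, 48 hours. Percent growth reported; active if below 10.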 Activity calls are given as the source filed them.

Experiments:
Assay in all cases: NCI-60 one-dose screen, 48 h (100 = growth as untreated, 0 = no growth, -100 = all killed)
Conditions in all cases: 10 µM unless noted
T-47D breast = tested on: T-47D breast
BT-549 breast = tested on: BT-549 breast
MDA-MB-435 melanoma = tested on: MDA-MB-435 melanoma
SW-620 colon = tested on: SW-620 colon
MCF7 breast = tested on: MCF7 breast
HCT-116 colon = tested on: HCT-116 colon
HCC-2998 colon = tested on: HCC-2998 colon
KM12 colon = tested on: KM12 colon

Measured: growth

O=C(Nc1ccc2[nH]c3ccccc3c2c1)c1ccccc1Cl
active: MDA-MB-435 melanoma -53.1%
inactive: T-47D breast 43.7% | BT-549 breast 61.2% | SW-620 colon 28.2% | MCF7 breast 21.8% | HCT-116 colon 25.4% | HCC-2998 colon 64.3% | KM12 colon 24.4%

C/C(=N\NC(=S)Nc1ccccc1)c1ccccn1
active: HCT-116 colon 6.94%
inactive: T-47D breast 28.7% | BT-549 breast 40.2% | MDA-MB-435 melanoma 59.6% | SW-620 colon 35% | MCF7 breast 18.7% | HCC-2998 colon 48.1% | KM12 colon 29.7%

COc1cc2c(cc1I)-c1c(cc(OC)c(OC)c1OC)CC[C@@H]2NC(C)=O
active: MDA-MB-435 melanoma -8.3% | HCT-116 colon 6.59% | HCC-2998 colon 0.415% | KM12 colon 7.62%
inactive: T-47D breast 55.3% | BT-549 breast 47.7% | SW-620 colon 10.3% | MCF7 breast 11.3%

Cc1ccccc1N1C(c2ccccc2)=NNC12C=CC(=O)c1c(O)cccc12 (stereo unspecified)
inactive: T-47D breast 87.7% | BT-549 breast 77% | SW-620 colon 98.6% | MCF7 breast 73.5% | HCT-116 colon 66.5% | HCC-2998 colon 90.3% | KM12 colon 77.6%
active: MDA-MB-435 melanoma -89.5%

C[C@]12CCc3nc(Nc4ccc(O)cc4)sc3C1=CC[C@@H]1[C@@H]2CC[C@]2(C)/C(=N/NC(N)=S)CC[C@@H]12
active: T-47D breast -31.6% | BT-549 breast 9.89% | MDA-MB-435 melanoma -68.5% | SW-620 colon -62% | MCF7 breast -35% | HCT-116 colon -81% | HCC-2998 colon -18.2% | KM12 colon -64.9%

CCCCn1cnc(-c2cc(-c3ccccc3)cc(C(F)(F)F)c2)n1
inactive: T-47D breast 93.7% | BT-549 breast 100% | MDA-MB-435 melanoma 105% | SW-620 colon 96% | MCF7 breast 99.6% | HCT-116 colon 96.7% | HCC-2998 colon 108% | KM12 colon 101%

O=C1/C(=C\c2cccn2C(=O)c2ccccc2)c2ccccc2N1c1c(Cl)cccc1Cl
inactive: T-47D breast 65.6% | BT-549 breast 102% | MDA-MB-435 melanoma 33.8% | SW-620 colon 30% | MCF7 breast 29.8% | HCT-116 colon 30.5% | HCC-2998 colon 83.8% | KM12 colon 65.4%

O=[N+]([O-])c1ccccc1CN1CCCCC1
inactive: T-47D breast 115% | BT-549 breast 98.4% | MDA-MB-435 melanoma 109% | SW-620 colon 106% | MCF7 breast 108% | HCT-116 colon 106% | HCC-2998 colon 101% | KM12 colon 128%

CN(C)CCOc1nc2c3ccncc3cc(-c3cccc(Cl)c3)c2c2cnccc12
inactive: T-47D breast 38.7% | BT-549 breast 52.6% | MDA-MB-435 melanoma 30% | SW-620 colon 27.4% | MCF7 breast 12.5% | HCT-116 colon 11.4% | HCC-2998 colon 45% | KM12 colon 31.8%

Nc1nc(N)c2cc(CNc3ccc(Cl)c(Cl)c3)ccc2n1
inactive: BT-549 breast 59.1%
active: T-47D breast -52.6% | MDA-MB-435 melanoma -1.48% | SW-620 colon -80.3% | MCF7 breast -74.8% | HCT-116 colon -88.8% | HCC-2998 colon -70.3% | KM12 colon -15.9%

CC(C)(C)c1ccc(Cn2c(-c3nonc3N)nc3ccccc32)cc1
inactive: T-47D breast 53.6% | BT-549 breast 90.2% | SW-620 colon 51.5% | MCF7 breast 35.5% | HCT-116 colon 62.6% | HCC-2998 colon 77.7% | KM12 colon 59.4%
active: MDA-MB-435 melanoma 8.66%

Cc1ccc(NC(=O)c2[nH]c(SCCN(C)C)nc2-c2ccc(F)cc2)cc1C#Cc1cnc2cccnn12
active: SW-620 colon 0.0547% | HCT-116 colon -64.3% | KM12 colon -6.46%
inactive: T-47D breast 84.2% | BT-549 breast 94.8% | MDA-MB-435 melanoma 25.7% | MCF7 breast 23.1% | HCC-2998 colon 96.3%

Fc1ccc2c(CN3CCO[C@H](COc4cccc(Cl)c4)C3)c[nH]c2c1
inactive: T-47D breast 37.5% | BT-549 breast 57.7% | MDA-MB-435 melanoma 50% | SW-620 colon 59.7% | MCF7 breast 20.3% | HCT-116 colon 28.8% | HCC-2998 colon 96.9% | KM12 colon 38.9%

O=C(/C=C/c1ccccc1)C(Br)C(Br)c1ccccc1 (stereo unspecified)
inactive: HCC-2998 colon 51.8%
active: T-47D breast -36.6% | BT-549 breast -60.8% | MDA-MB-435 melanoma -68.7% | SW-620 colon -53.1% | MCF7 breast -48.3% | HCT-116 colon -94.2% | KM12 colon 8.19%

Nc1nc2c(c3ncccc13)C(c1ccccc1)Cc1ncccc1-2 (stereo unspecified)
active: MDA-MB-435 melanoma -0.757%
inactive: T-47D breast 71.1% | BT-549 breast 72.9% | SW-620 colon 52.9% | MCF7 breast 45.6% | HCT-116 colon 63.2% | HCC-2998 colon 81.7% | KM12 colon 50.4%

COc1ccc(/C=C(/C(=O)N2CCN(c3ccccc3)CC2)c2cc(OC)c(OC)c(OC)c2)cc1N
active: BT-549 breast 9.88% | MDA-MB-435 melanoma -48.7% | HCT-116 colon 9.1%
inactive: T-47D breast 65.3% | SW-620 colon 25.9% | MCF7 breast 19.9% | HCC-2998 colon 25.3% | KM12 colon 14.4%

O=C(CI)NCCNc1cccc2c(S(=O)(=O)O)cccc12
inactive: T-47D breast 103% | BT-549 breast 96.8% | MDA-MB-435 melanoma 93.2% | SW-620 colon 102% | MCF7 breast 99.9% | HCT-116 colon 96% | HCC-2998 colon 112% | KM12 colon 95.7%

CC(C)CC(NC(=O)C(CCCN=C(N)N)NC(=O)OCc1ccccc1)C(=O)NC(CNC(=O)/C=C/c1ccccc1)C(C)C (stereo unspecified)
inactive: T-47D breast 96.2% | BT-549 breast 107% | MDA-MB-435 melanoma 97.5% | SW-620 colon 105% | MCF7 breast 91% | HCT-116 colon 102% | HCC-2998 colon 137% | KM12 colon 105%

C/C(=N\OC(=O)Nc1ccccc1)c1ccccc1
inactive: T-47D breast 104% | BT-549 breast 99.9% | MDA-MB-435 melanoma 95.1% | SW-620 colon 98.2% | MCF7 breast 95% | HCT-116 colon 105% | HCC-2998 colon 117% | KM12 colon 107%

CN(C)c1ccc(Nc2c3ccccc3nc3ccccc23)cc1
active: MCF7 breast 5.1% | HCT-116 colon 5.58% | HCC-2998 colon 0.72%
inactive: T-47D breast 11.1% | BT-549 breast 44.5% | MDA-MB-435 melanoma 19.4% | SW-620 colon 13.6% | KM12 colon 18%

Cc1nc2ccc(Nc3nc(NCCN4CCOCC4)nc(Nc4ccc(F)cc4)n3)cc2n1Cc1ccccc1
inactive: T-47D breast 53% | BT-549 breast 49.9% | MDA-MB-435 melanoma 52.2% | SW-620 colon 42.4% | MCF7 breast 33.6% | HCT-116 colon 27.9% | HCC-2998 colon 44.5% | KM12 colon 43.4%

CCOC(C)(c1ccc(Cl)cc1)C1CCNCC1 (stereo unspecified)
inactive: T-47D breast 91.7% | BT-549 breast 99.5% | MDA-MB-435 melanoma 109% | SW-620 colon 79% | MCF7 breast 94.8% | HCT-116 colon 97.8% | HCC-2998 colon 89.4% | KM12 colon 98.2%
